The nature of test [1]: qHTS assay to test for compound auto fluorescence at 535 nm (green) in HEK293 cells (AID 720680).
Test [2] can be described thus: qHTS assay to test for compound auto fluorescence at 460 nm (blue) in HEK293 cell free culture (AID 720681). The method in brief: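 Compounds were added to cell-free DMEM with 10% FBS and fluorescence read directly. The blue channel used 405 nm excitation and 460 nm emission, with triamterene as the reference fluorophore.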
Test [3] can be described thus: qHTS assay to test for compound auto fluorescence at 535 nm (green) in HEK293 cell free culture (AID 720682). A digest of the protocol:
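Green-channel intensity (Ex/Em 485/535 nm) was recorded from compound-treated wells containing only DMEM with 10% FBS. Fluorescein provided the equivalency standard.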

Test [4] can be described thus: qHTS assay to test for compound auto fluorescence at 590 nm (red) in HEK293 cell free culture (AID 720683). A digest of the protocol:
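Cell-free wells of DMEM with 10% FBS received compound, and intrinsic fluorescence was read at excitation/emission 540/590 nm. Values expressed as equivalence to Rose Bengal sodium.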

A short description of test [5]: qHTS assay to test for compound auto fluorescence at 590 nm (red) in HepG2 cell free culture (AID 720684). A digest of the protocol: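 Compounds are added to culture medium (MEM, 10% FBS) lacking cells, then fluorescence is read at excitation 540 nm, emission 590 nm, with Rose Bengal sodium as the equivalency standard.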
Test [6] can be described thus: qHTS assay to test for compound auto fluorescence at 460 nm (blue) in HepG2 cell free culture (AID 720685). A digest of the protocol: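 Compound (23 nL) or DMSO pinned into cell-free MEM with 10% FBS; blue fluorescence read at 405/460 nm excitation/emission, expressed as auto-fluorescence equivalency to triamterene.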
Test [7] is described as follows: qHTS assay to test for compound auto fluorescence at 535 nm (green) in HepG2 cell free culture (AID 720686).
The nature of test [8]: qHTS assay to test for compound auto fluorescence at 460 nm (blue) in HepG2 cells (AID 720687). A digest of the protocol: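 HepG2 cells in MEM with 10% FBS, attached overnight at 37 C, were exposed to compound or DMSO for 1 hr at 37 C, 5% CO2. Blue fluorescence was read at 405/460 nm, with triamterene as reference fluorophore.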
Test [9] addresses Glucocorticoid receptor (Homo sapiens) (UniProt P04150). As to the kind of experiment: qHTS assay to identify small molecule agonists of the glucocorticoid receptor (GR) signaling pathway (AID 720691; active = well fitted activation curve with a large enough effect in the signal ratio in the repeat runs, not every such curve was filed as active; the % refers to the signal ratio; note: potency is the fitted concentration of half-maximal effect). The method in brief: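 Fluorescence intensity from LiveBLAzer B/G FRET substrate (2 h, room temperature) reports beta-lactamase expression driven by the glucocorticoid response element in GR-bla HeLa cells after 18 h compound exposure at 37 C.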

Test [10] is described as follows: qHTS assay to identify small molecule antagonists of the glucocorticoid receptor (GR) signaling pathway - cell viability counter screen (AID 720693). Note: nearly all actives have a fitted effect of over 55% in size.
The nature of test [11]: qHTS assay for identifying genotoxic compounds that show differential cytotoxicity against isogenic chicken DT40 cell lines with known DNA damage response pathways - wild type cell line (AID 743012). Note: nearly all actives have a fitted effect of over 60% in size. A digest of the protocol:
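Wild type DT40, 300 cells/well, ~0.5 h settle at 37 C/5% CO2; compounds in DMSO added by pintool; 40 h at 37 C/5% CO2; CellTiter-Glo, 30 min RT; luminescence.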

A short description of test [12]: qHTS assay for identifying genotoxic compounds that show differential cytotoxicity against isogenic chicken DT40 cell lines with known DNA damage response pathways - Rev3 mutant cell line (AID 743014). Note: nearly all actives have a fitted effect of over 55% in size.
Test [13] in a line: qHTS assay to identify small molecule antagonists of the androgen receptor (AR) signaling pathway - cell viability counter screen (AID 743033; note: nearly all actives have a fitted effect of over 45% in size).
The nature of test [14]: qHTS assay to identify small molecule antagonists of the androgen receptor (AR) signaling pathway using the MDA cell line - cell viability counter screen (AID 743041; note: nearly all actives have a fitted effect of over 45% in size). A digest of the protocol:
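Same-well cytotoxicity was assessed by CellTiter-Fluor in MDA-kb2 AR-luc cells after 16 h of compound treatment under R1881 agonism.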

The target in test [15] is Glucocorticoid receptor (Homo sapiens) (UniProt P04150). Nature of the test: qHTS assay to identify small molecule antagonists of the glucocorticoid receptor (GR) signaling pathway (AID 720692; active = well fitted inhibition curve with a large enough effect in the signal ratio in the repeat runs, not every such curve was filed as active; the % refers to the signal ratio). A digest of the protocol:
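HeLa GR-bla cells; cmpd + dex 5 nM final, 18 h 37 C; LiveBLAzer B/G FRET substrate 2 h RT; fluorescence intensity read. Antagonist mode, qHTS.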

Test [16] is described as follows: qHTS assay for identifying genotoxic compounds that show differential cytotoxicity against isogenic chicken DT40 cell lines with known DNA damage response pathways - Rad54/Ku70 mutant cell line (AID 743015). Note: nearly all actives have a fitted effect of over 60% in size.
Test [17] deals with Androgen receptor (Homo sapiens) (UniProt P10275). Nature of the test: qHTS assay to identify small molecule antagonists of the androgen receptor (AR) signaling pathway (AID 743035; active = well fitted inhibition curve with a large enough effect in the signal ratio in the repeat runs, not every such curve was filed as active; the % refers to the signal ratio). A digest of the protocol: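 Fluorescence from a beta-lactamase FRET substrate (LiveBLAzer B/G, 2 h, room temperature) measured inhibition of R1881-stimulated signaling in GeneBLAzer AR-UAS-bla HEK293 cells exposed to compound for 16 h at 37C.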
Chain of Androgen receptor (Homo sapiens) (P10275 whole entry, looked up): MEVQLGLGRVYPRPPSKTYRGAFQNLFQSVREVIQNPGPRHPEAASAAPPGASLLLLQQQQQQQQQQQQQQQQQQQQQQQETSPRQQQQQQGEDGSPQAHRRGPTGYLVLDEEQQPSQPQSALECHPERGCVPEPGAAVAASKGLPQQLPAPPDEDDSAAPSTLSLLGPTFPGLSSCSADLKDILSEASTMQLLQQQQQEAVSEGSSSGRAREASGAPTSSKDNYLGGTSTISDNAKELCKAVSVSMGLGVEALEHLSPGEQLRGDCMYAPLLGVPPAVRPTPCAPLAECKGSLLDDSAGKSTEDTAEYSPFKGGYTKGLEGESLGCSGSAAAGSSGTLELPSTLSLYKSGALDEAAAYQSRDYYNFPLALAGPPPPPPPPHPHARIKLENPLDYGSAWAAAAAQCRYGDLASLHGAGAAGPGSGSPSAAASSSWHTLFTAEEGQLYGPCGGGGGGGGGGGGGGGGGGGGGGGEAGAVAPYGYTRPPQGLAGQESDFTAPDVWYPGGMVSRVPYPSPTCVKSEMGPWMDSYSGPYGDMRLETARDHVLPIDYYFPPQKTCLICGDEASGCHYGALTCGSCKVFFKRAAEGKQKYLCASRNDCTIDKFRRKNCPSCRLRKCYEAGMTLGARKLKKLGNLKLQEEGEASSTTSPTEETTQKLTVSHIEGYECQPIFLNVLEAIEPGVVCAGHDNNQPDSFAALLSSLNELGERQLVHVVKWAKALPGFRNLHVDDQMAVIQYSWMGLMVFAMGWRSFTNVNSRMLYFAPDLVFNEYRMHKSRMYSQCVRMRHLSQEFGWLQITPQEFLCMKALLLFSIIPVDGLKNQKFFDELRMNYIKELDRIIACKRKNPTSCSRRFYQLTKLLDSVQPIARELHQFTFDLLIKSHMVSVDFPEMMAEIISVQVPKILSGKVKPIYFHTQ

The target is the same in test [18]. Nature of the test: qHTS assay to identify small molecule agonists of the androgen receptor (AR) signaling pathway using the MDA cell line (AID 743040; note: nearly all actives have a fitted effect of over 20% in size). The method in brief: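 Human breast carcinoma MDA-kb2 reporter cells (MMTV-luc, AR/GR elements) were treated for 16 h at 37C in 0% CO2 following a 5 h settling period. Signal was quantified by ONE-Glo luminescence.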

The target is the same in test [19]. As to the kind of experiment: qHTS assay to identify small molecule antagonists of the androgen receptor (AR) signaling pathway using the MDA cell line (AID 743042; note: nearly all actives have a fitted effect of over 55% in size). A digest of the protocol:
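MDA-kb2 breast carcinoma cells carrying MMTV-luciferase (AR/GR responsive) were co-treated with compounds and the agonist R1881 for 16 h at 37C. Inhibition read as ONE-Glo luminescence; CellTiter-Fluor fluorescence measured in parallel for cytotoxicity.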

Unmarked numbers belong to inactive results. Inconclusive results are not listed. The source made the active and inactive calls. Unless noted, calls come from the whole dose curve; as a rule, active = well fitted curve in the direction sought with a large enough effect in the repeat runs; inconclusive = weak or mixed curves; inactive = no such curve, though single readings can be large; an effect the other way counts as inactive or inconclusive.
% is set by controls: 0 for no effect and ±100 for the full control effect.

Chain of Glucocorticoid receptor (Homo sapiens) (P04150 whole entry, looked up): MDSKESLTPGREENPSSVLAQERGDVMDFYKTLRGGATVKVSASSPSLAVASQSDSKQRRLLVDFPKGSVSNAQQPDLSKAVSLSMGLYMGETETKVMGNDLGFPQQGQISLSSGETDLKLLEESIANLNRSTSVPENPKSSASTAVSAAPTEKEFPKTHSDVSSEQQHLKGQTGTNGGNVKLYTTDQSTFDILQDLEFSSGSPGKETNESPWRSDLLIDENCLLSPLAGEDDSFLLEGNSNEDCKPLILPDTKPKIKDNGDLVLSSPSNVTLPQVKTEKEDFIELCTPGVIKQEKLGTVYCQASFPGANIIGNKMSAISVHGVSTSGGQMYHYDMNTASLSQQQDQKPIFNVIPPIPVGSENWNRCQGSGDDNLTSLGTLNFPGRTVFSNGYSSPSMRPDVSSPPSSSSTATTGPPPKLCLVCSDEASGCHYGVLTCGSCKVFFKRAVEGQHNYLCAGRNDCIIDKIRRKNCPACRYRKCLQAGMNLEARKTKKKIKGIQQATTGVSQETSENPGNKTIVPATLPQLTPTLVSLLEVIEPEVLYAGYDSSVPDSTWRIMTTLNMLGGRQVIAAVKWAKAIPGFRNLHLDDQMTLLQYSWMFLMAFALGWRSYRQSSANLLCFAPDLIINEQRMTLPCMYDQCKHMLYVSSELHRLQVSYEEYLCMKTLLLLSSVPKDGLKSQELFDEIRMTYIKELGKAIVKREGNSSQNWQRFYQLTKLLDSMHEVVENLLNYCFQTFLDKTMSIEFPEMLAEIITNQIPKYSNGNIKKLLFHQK

Regarding `CCC(C=O)CC`, the compound was called inactive in [1], in test [2], in test [3], in test [4], in test [5] and in [6]. The compound was called inactive in test [7], in test [8] and in test [10]. The Potency result in test [9], in test [11], in [12], in test [13] and in [14] was “inactive” in each case.
On to `CN(CCOc1ccc(NS(C)(=O)=O)cc1)CCc1ccc(NS(C)(=O)=O)cc1`, for which the outcome in test [1], in test [2], in [3], in test [4], in [5] and in test [6] was inactive. Further, the call in [7], in test [8] and in test [10] was inactive. In [9], the Potency was 7.56 µM (active). In addition, the Potency result in test [13] was “inactive”.
For `COc1cc(N)ccc1C`, the outcome in [1], in [2], in [3], in test [4], in test [5] and in [6] was inactive. For the same compound, the compound was classed as inactive in [7], in [8], in test [15] and in test [10]. Moreover, the Potency result in [11], in test [16], in test [13] and in [14] was “inactive” in each case.
With `CC[C@H](C)C(=O)O[C@H]1C[C@H](O)C=C2C=C[C@H](C)[C@H](CC[C@@H](O)C[C@@H](O)CC(=O)O)[C@H]21`, the compound was classed as inactive in test [1], in test [2], in test [3], in [4], in [5] and in [6]. Further, the compound was classed as inactive in [7], in [8], in test [15] and in [10]. Further, the Potency entry in test [11], in test [13] and in test [14] was “inactive” throughout.
On to `Cc1ccc(S(=O)(=O)O)c(C)c1`, for which the compound was classed as inactive in [1], in [2], in [3], in [4], in [5] and in test [6]. For the same compound, the result in test [7], in test [8] and in test [15] was inactive. Besides, the Potency result in test [11], in test [12], in [16] and in [13] was “inactive” throughout.
Turning to `CCCCCCCCSCC`, the compound was called inactive in test [1], in [2], in [3], in [4], in test [5] and in [6]. The result in test [7], in test [8] and in [10] was inactive. Further, the Potency result in test [9], in test [12], in [16], in test [13] and in test [14] was “inactive” throughout.
In the case of `BrCc1cccc(Oc2ccccc2)c1`, the call in test [1], in [2], in [3], in [4], in test [5] and in test [6] was inactive. The result in test [7], in test [8], in test [10] and in test [18] was inactive. Moreover, the Potency result in test [9], in test [13], in test [17] and in test [19] was “inactive” in each case.
`FC(F)(F)c1ccccc1-n1ccnc1`: the compound was called inactive in test [1], in test [2], in [3], in test [4], in [5] and in [6]. The result in [7], in test [8], in test [15] and in test [10] was inactive. Further, the Potency result in test [11], in test [12], in [16], in test [13] and in [14] was “inactive” each time.
For `COc1ccc(C2CNC(=O)C2)cc1OC1CCCC1` (configuration not stated), the fluorescence, % of fluorescein in test [1] is 0.0387% [at 18.6 µM]. Also, the fluorescence, % of fluorescent control in test [2] is -0.0755% [at 18.6 µM]; in test [4] it was -0.222% [at 18.6 µM]; in test [6] it was -0.0095% [at 18.6 µM]; in test [8], -0.0914% [at 18.6 µM]. Also, in test [3], the activity change was 0.0153% [at 18.6 µM]. In addition, in test [5], the fluorescence, % of Rose Bengal is 0.472% [at 18.6 µM]. The fluorescence, % of fluorescein control in test [7] was -0.0056% [at 18.6 µM]. Besides, the outcome in test [15] and in test [10] was inactive. The Potency result in [11], in test [12], in [16] and in test [13] was “inactive” in each case.

Values taken from PubChem BioAssay (Tox21).
